Drawing on PubChem BioAssay, this text covers viability and inhibition for 36 compounds.

Results filed as inconclusive are left out. The source made the active and inactive calls.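 Rule for the calls, unless noted: active = viability at or below 27.92% in each of two runs, the all-compound median minus 4 SD; inconclusive = no clear call, values can overlap the other calls; inactive = the rest.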

The nature of one experiment: viability of PTEN-null HCT116 cells – cell-based, HCT116 clonal line, CellTiter-Glo, pilot screen (AID 824).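 Note: 0% = 20 µM Hyamine control and 100% = vehicle cell control.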 As to conditions: HCT116 PTEN-deleted viability, 60 h, at 10 µM, hits give low values. (In general: Cellular ATP, detected with luciferase, serves as a proxy for viable cell number.)
For the compound `Brc1ccc(Oc2nnnn2-c2ccccc2)cc1`, the viability is 88.9% (inactive).
On to `COc1cc(Cl)c(S(=O)(=O)N2CCN(Cc3ccc4c(c3)OCO4)CC2)cc1Cl`, for which the viability was 82.2% (inactive).
The same measure, in the same setting: in the case of `Cc1ccc(-c2nc(C(=O)NC3CCCCCC3)no2)cc1` it was 104% (inactive); in that of `O=C(c1cc(C2CC2)on1)N1CCN(c2ccc(F)cc2)CC1`, 92.4% (inactive); in that of `Brc1ccc(-c2nnc3ccc(N4CCN(c5ccccc5)CC4)nn23)cc1`, 75.5% (inactive).
Turning to `CCOC(=O)c1ccccc1NC1c2ccccc2C(=O)N1c1ccc(C)cn1` (configuration not stated), the viability was 79.6% (inactive).
The same measure, in the same setting: in the case of `O=C1c2ccccc2C(Nc2ccc(S(=O)(=O)N3CCOCC3)cc2)N1c1cccnc1` (configuration not stated) it was 97% (inactive); in that of `Cc1ccccc1S(=O)(=O)Cc1ccc(C(=O)N2CC(C)CC(C)C2)o1` (configuration not stated), 90.2% (inactive); in that of `CCOC(=O)C1CCN(C(=O)Nc2ccc(Cl)cc2)CC1`, 102% (inactive).
As for `Cc1c(S(=O)(=O)N2CCc3ccccc3C2)c(=O)n(C)c(=O)n1C`, the viability was 97.9% (inactive).
Turning to `Cc1ccc(Cl)cc1N1CCN(C(=O)CCS(=O)(=O)c2cccc3nonc23)CC1`, the viability was 75.4% (inactive).
Take `Cn1cccc1Cc1nnc(SCC(=O)Nc2ccc3c(c2)OCCO3)n1CCc1ccccc1`: the viability is 81% (inactive).
With `COc1ccc(-c2n[nH]c(C)c2-c2cnn(-c3ccccc3)c2)c(O)c1`, the viability was 92.2% (inactive).
Take `N#CCCN1CCN(C(=S)c2ccc(-c3cccc(Cl)c3)o2)CC1`: the viability is 83% (inactive).
With `COc1cccc(NC(=O)c2ccc(S(=O)(=O)N3CCCCC3)cc2)c1`, the viability was 85.7% (inactive).
For the compound `Cc1cccc(N2CCN(C(=O)c3cc4c(C)nc5ccccc5c4o3)CC2)c1C`, the viability is 78.2% (inactive).
`N#Cc1c(NC(=O)CCCN2C(=O)c3ccccc3C2=O)oc(-c2ccccc2)c1-c1ccccc1`: the viability is 94.7% (inactive).
Take `CCn1c(C(C)NC(=O)c2cccc(C)c2)nc2ccccc21` (configuration not stated): the viability is 95.6% (inactive).
Same read-out and setting: in the case of `COc1cc(/C=C/C2=NC(=O)C(C)(C)O2)ccc1O` it was 71.9% (inactive); in that of `COc1ccc(OC)c(NC(=O)CN(c2ccc(C(C)C)cc2)S(=O)(=O)c2c(C)noc2C)c1`, 48.1% (inactive); in that of `O=C(Cn1cc2c(n1)CCCCC2)NCCCN1CCOCC1`, 99.8% (inactive).
In the case of `O=C(CCS(=O)(=O)c1cccc2nonc12)N1CCN(c2ccc(F)cc2)CC1`, the viability is 96.2% (inactive).
Consider `Cc1ccc(CNC(=O)CS(=O)Cc2nc(-c3ccccc3C)oc2C)cc1` (configuration not stated), for which the viability was 98.4% (inactive).
Consider `CCC(C)(C(=O)NC1CCCC1)N(C(=O)CNC(C)=O)c1ccc(C)cc1` (configuration not stated), for which the viability is 96.7% (inactive).
The same measure, in the same setting: then `COc1ccc(OC)c2c1sc(=NC(=O)c1ccco1)n2C`, with 67.7% (inactive); and `C=CCNc1ncnc2c1cnn2-c1ccc(Cl)cc1`, with 106% (inactive).
As to `O=C(c1cnn2ccccc12)N1CCCc2ccccc21`, the viability is 91.9% (inactive).
In the case of `COc1cc2c(cc1OC)C(C)N(C(=O)c1cc3ccccc3o1)CC2` (configuration not stated), the viability was 42.7% (inactive).
For the compound `CCOC(=O)C1CCCN(C(=O)CCCn2nc(C)n3c(cc4sccc43)c2=O)C1` (configuration not stated), the viability is 94.3% (inactive).
As to `CCCc1nnc(NC(=O)c2ccncc2)s1`, the viability is 99.1% (inactive).
For `Cc1ccc(-c2nc(CS(=O)CC(=O)NCc3ccc(Cl)cc3)c(C)o2)cc1` (configuration not stated), the viability is 80.2% (inactive).
`COc1ccc(C)cc1NC(=O)CSc1nnc(-c2ccccn2)n1Cc1ccco1`: the viability is 88.2% (inactive).
For the compound `Cc1ccc(C)c(C(=O)Nc2c(C(N)=O)oc3ccccc23)c1`, the viability is 86.7% (inactive).
For the compound `CCCCSc1nc2c(c(=O)[nH]c(=O)n2C)n1CCc1ccccc1`, the viability was 85.9% (inactive).
Consider `Cn1c(=O)oc2cc(S(=O)(=O)N3CCC(C(=O)NCC4COc5ccccc5O4)CC3)ccc21` (configuration not stated), for which the viability was 96.8% (inactive).
In the case of `COc1ccccc1-n1c(CNC(=O)c2ccccc2)nnc1SCC(=O)Nc1nnc(C)s1`, the viability was 102% (inactive).

Another experiment in a line: RAM pathway blockade in budding yeast – dse1pr::URA3 reporter, 5-FOA selection, pilot screen (AID 869;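 active = inhibition over a set limit, the all-compound mean plus 3 SD, in both replicate runs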;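 note: 0% = DMSO wells with no growth and 100% = 10 µM 1-NA-PP1 with full growth; RAM network block rescues cells from 5-FOA so hits raise OD615 growth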). As to conditions: S. cerevisiae dse1pr::URA3 5-FOA growth, OD615, 2 d; at 10 µM; hits give high values; strain carries analog-sensitive mutant Cbk1 kinase.
Regarding `Brc1ccc(Oc2nnnn2-c2ccccc2)cc1`, the inhibition is 1.51% (inactive).
On to `COc1cc(Cl)c(S(=O)(=O)N2CCN(Cc3ccc4c(c3)OCO4)CC2)cc1Cl`, for which the inhibition was 1.04% (inactive).
As to `Cc1ccc(-c2nc(C(=O)NC3CCCCCC3)no2)cc1`, the inhibition was -0.1% (inactive).
Turning to `O=C(c1cc(C2CC2)on1)N1CCN(c2ccc(F)cc2)CC1`, the inhibition was 1.9% (inactive).
Take `Brc1ccc(-c2nnc3ccc(N4CCN(c5ccccc5)CC4)nn23)cc1`: the inhibition is 2.52% (inactive).
In the case of `CCOC(=O)c1ccccc1NC1c2ccccc2C(=O)N1c1ccc(C)cn1` (configuration not stated), the inhibition was 2.52% (inactive).
For `O=C1c2ccccc2C(Nc2ccc(S(=O)(=O)N3CCOCC3)cc2)N1c1cccnc1` (configuration not stated), the inhibition is -0.33% (inactive).
Consider `Cc1ccccc1S(=O)(=O)Cc1ccc(C(=O)N2CC(C)CC(C)C2)o1` (configuration not stated), for which the inhibition was -0.465% (inactive).
Take `CCOC(=O)C1CCN(C(=O)Nc2ccc(Cl)cc2)CC1`: the inhibition is -0.18% (inactive).
For the compound `Cc1c(S(=O)(=O)N2CCc3ccccc3C2)c(=O)n(C)c(=O)n1C`, the inhibition is 2.17% (inactive).
Consider `Cc1ccc(Cl)cc1N1CCN(C(=O)CCS(=O)(=O)c2cccc3nonc23)CC1`, for which the inhibition was 0.805% (inactive).
Same read-out and setting: then `Cn1cccc1Cc1nnc(SCC(=O)Nc2ccc3c(c2)OCCO3)n1CCc1ccccc1`, with 2.25% (inactive).
Regarding `COc1ccc(-c2n[nH]c(C)c2-c2cnn(-c3ccccc3)c2)c(O)c1`, the inhibition was -0.205% (inactive).
On to `N#CCCN1CCN(C(=S)c2ccc(-c3cccc(Cl)c3)o2)CC1`, for which the inhibition is 1.51% (inactive).
As for `COc1cccc(NC(=O)c2ccc(S(=O)(=O)N3CCCCC3)cc2)c1`, the inhibition was 1.28% (inactive).
On to `Cc1cccc(N2CCN(C(=O)c3cc4c(C)nc5ccccc5c4o3)CC2)c1C`, for which the inhibition is -1.31% (inactive).
In the case of `N#Cc1c(NC(=O)CCCN2C(=O)c3ccccc3C2=O)oc(-c2ccccc2)c1-c1ccccc1`, the inhibition was -0.33% (inactive).
Regarding `CCn1c(C(C)NC(=O)c2cccc(C)c2)nc2ccccc21` (configuration not stated), the inhibition is 2.54% (inactive).
In the case of `COc1cc(/C=C/C2=NC(=O)C(C)(C)O2)ccc1O`, the inhibition is 0.485% (inactive).
For `COc1ccc(OC)c(NC(=O)CN(c2ccc(C(C)C)cc2)S(=O)(=O)c2c(C)noc2C)c1`, the inhibition was 2.27% (inactive).
Take `O=C(Cn1cc2c(n1)CCCCC2)NCCCN1CCOCC1`: the inhibition was 2.08% (inactive).
`O=C(CCS(=O)(=O)c1cccc2nonc12)N1CCN(c2ccc(F)cc2)CC1`: the inhibition is 1.71% (inactive).
`Cc1ccc(CNC(=O)CS(=O)Cc2nc(-c3ccccc3C)oc2C)cc1` (configuration not stated): the inhibition is 1.06% (inactive).
For `CCC(C)(C(=O)NC1CCCC1)N(C(=O)CNC(C)=O)c1ccc(C)cc1` (configuration not stated), the inhibition was 2.1% (inactive).
Take `COc1ccc(OC)c2c1sc(=NC(=O)c1ccco1)n2C`: the inhibition was 2.21% (inactive).
The same measure, in the same setting: in the case of `C=CCNc1ncnc2c1cnn2-c1ccc(Cl)cc1` it was 4.6% (inactive).
Take `O=C(c1cnn2ccccc12)N1CCCc2ccccc21`: the inhibition is 2.38% (inactive).
Turning to `COc1cc2c(cc1OC)C(C)N(C(=O)c1cc3ccccc3o1)CC2` (configuration not stated), the inhibition was 1.52% (inactive).
On the same count and under the same terms, then `CCOC(=O)C1CCCN(C(=O)CCCn2nc(C)n3c(cc4sccc43)c2=O)C1` (configuration not stated), with 1.37% (inactive); and `CCCc1nnc(NC(=O)c2ccncc2)s1`, with 1.42% (inactive); and `Cc1ccc(-c2nc(CS(=O)CC(=O)NCc3ccc(Cl)cc3)c(C)o2)cc1` (configuration not stated), with 3.42% (inactive).
On the same count and under the same terms, then `COc1ccc(C)cc1NC(=O)CSc1nnc(-c2ccccn2)n1Cc1ccco1`, with 1% (inactive).
Turning to `Cc1ccc(C)c(C(=O)Nc2c(C(N)=O)oc3ccccc23)c1`, the inhibition was 0.595% (inactive).
As to `CCCCSc1nc2c(c(=O)[nH]c(=O)n2C)n1CCc1ccccc1`, the inhibition is 2.35% (inactive).
Take `Cn1c(=O)oc2cc(S(=O)(=O)N3CCC(C(=O)NCC4COc5ccccc5O4)CC3)ccc21` (configuration not stated): the inhibition was 3.92% (inactive).
As to `COc1ccccc1-n1c(CNC(=O)c2ccccc2)nnc1SCC(=O)Nc1nnc(C)s1`, the inhibition was 1.05% (inactive).

The term viability denotes a read-out of living cells in per cent, often relative to untreated cells. By inhibition is commonly meant the change of the read-out against control, counted positive when it falls.
